In PubChem BioAssay AID488969 (Vanderbilt High Throughput Screening Facility, 2010):
Whole data set: some 110,000 compounds, median “z-score” near -0.1, cut for the highest 2% near 2. For the sample, the highest values were picked, then their nearest neighbours and some compounds at random. Calls of active or inactive are those of the source.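 Rule for the calls: active = z-score in the third read window above 3 or below -3; inactive = the rest.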

The compounds below were run against Metabotropic glutamate receptor 8 (Rattus norvegicus) (UniProt P70579) (assay: mGluR8 Gi/Go-coupled signaling modulation – cell-based, rat, thallium flux, HTS, primary screen (AID 488969)). Conditions: HEK293 rat mGluR8, GIRK (G protein-gated inwardly rectifying potassium channel) thallium flux, FluoZin2; at 10 µM; stronger effect = higher value; submaximal glutamate (EC20) added with thallium.
Sequence of Metabotropic glutamate receptor 8 (Rattus norvegicus) (P70579 whole entry, looked up): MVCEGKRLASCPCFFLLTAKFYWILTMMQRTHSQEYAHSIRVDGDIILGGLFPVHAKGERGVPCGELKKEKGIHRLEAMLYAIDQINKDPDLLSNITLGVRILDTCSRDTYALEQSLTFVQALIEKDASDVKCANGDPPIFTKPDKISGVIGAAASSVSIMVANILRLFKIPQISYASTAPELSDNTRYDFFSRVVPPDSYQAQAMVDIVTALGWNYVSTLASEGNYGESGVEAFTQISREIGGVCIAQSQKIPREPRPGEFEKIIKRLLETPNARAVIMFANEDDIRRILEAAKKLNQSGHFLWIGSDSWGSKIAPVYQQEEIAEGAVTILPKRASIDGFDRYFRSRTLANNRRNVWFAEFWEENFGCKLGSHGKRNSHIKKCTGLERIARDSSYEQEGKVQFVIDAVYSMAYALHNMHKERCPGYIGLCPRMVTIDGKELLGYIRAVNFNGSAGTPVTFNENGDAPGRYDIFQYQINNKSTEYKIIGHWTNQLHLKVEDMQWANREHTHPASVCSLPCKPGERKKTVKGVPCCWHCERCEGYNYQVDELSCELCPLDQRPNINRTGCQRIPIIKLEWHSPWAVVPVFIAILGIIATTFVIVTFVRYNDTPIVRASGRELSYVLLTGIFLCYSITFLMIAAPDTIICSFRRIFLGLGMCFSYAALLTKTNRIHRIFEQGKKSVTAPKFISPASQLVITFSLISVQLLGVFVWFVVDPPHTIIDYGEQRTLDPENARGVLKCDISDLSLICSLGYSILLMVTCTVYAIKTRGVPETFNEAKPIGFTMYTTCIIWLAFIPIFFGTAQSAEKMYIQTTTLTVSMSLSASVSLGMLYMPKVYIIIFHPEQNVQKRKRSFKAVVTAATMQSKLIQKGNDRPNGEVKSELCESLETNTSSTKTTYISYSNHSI

**Q.** `Cc1cc(C)[n+](-c2ccc(F)cc2)c2[nH]c(=O)[nH]c(=O)c12` was tested. Which z-score did it give?
**A.** 0.407

**Q.** With `O=C(O)CCCCCNc1nc(=S)[nH]c2ccccc12` as the compound, how does the z-score read?
**A.** 0.209

**Q.** How did the z-score turn out when `S=C(Nc1cccc(Cl)c1)Nc1cccc2cnccc12` was run?
**A.** 2.74

**Q.** How did the z-score turn out when `O=C(c1cc(-c2ccc(Cl)cc2Cl)on1)N1CCOCC1` was run?
**A.** -0.321

**Q.** How did the z-score turn out when `O=C(Cn1c(CC(=O)N2CCOCC2)nc2ccccc21)Nc1ccc2c(c1)OC(F)(F)O2` was run?
**A.** 1.15

**Q.** Which z-score does the source give for `CC(=O)NNc1nc(-c2ccc(NC(C)=O)cc2)cs1` here?
**A.** -0.0151

**Q.** `Cn1c2ccccc2c2cc(C(=O)NNS(=O)(=O)c3ccc(F)cc3)sc21` was tested. Which z-score did it give?
**A.** 5.09 (active)

**Q.** Which z-score does the source give for `Cc1cc(C)cc(OCC(=O)Nc2ccc3c(c2)C(=O)c2ccccc2C3=O)c1` here?
**A.** -0.124

**Q.** For `CCc1ccc(/C=C/C(=O)c2ccc(S(=O)(=O)N(C)C)cc2)cc1`, which z-score is on record?
**A.** -0.379

**Q.** How did the z-score turn out when `COc1ccc(N(CC(=O)NCc2cccc(OC)c2)S(=O)(=O)c2c(C)noc2C)cc1` was run?
**A.** -0.199

**Q.** `O=C(COc1ccc(Br)cc1Cl)NC(=S)N1CCc2ccccc21` was tested. Which z-score did it give?
**A.** 2.28

**Q.** How did the z-score turn out when `CO/N=C/c1ccc(Sc2ccccc2)c([N+](=O)[O-])c1` was run?
**A.** -0.0163

**Q.** With `COn1c(=O)c(-c2ccc(Cl)cc2)[n+]([O-])c2ccccc21` as the compound, how does the z-score read?
**A.** -0.503

**Q.** `COc1cc(C(=O)N(Cc2ccco2)Cc2cc3ccccc3[nH]c2=O)cc(OC)c1OC` was tested. Which z-score did it give?
**A.** -0.671

**Q.** With `CC1CCN(c2c([N+](=O)[O-])c(=O)n(-c3ccccc3)c3ccccc23)CC1` as the compound, how does the z-score read?
**A.** 0.00884

**Q.** Which z-score does the source give for `Cc1cccc(NC(=O)CN(C)S(=O)(=O)c2cnc[nH]2)c1` here?
**A.** 1.6

**Q.** With `CC(=O)c1cccc(NC(=O)CSc2nnc(-c3cccnc3)o2)c1` as the compound, how does the z-score read?
**A.** 0.059

**Q.** With `CCc1nc(C)ccc1OC(=O)C12CC3CC(CC(C3)C1)C2` as the compound, how does the z-score read?
**A.** 0.238

**Q.** Which z-score does the source give for `CC(C)OC(=O)/C(=C/c1cccnc1)NC(=O)c1ccccc1` here?
**A.** 3.22 (active)

**Q.** For `COc1ccc(-n2nnnc2SCC(=O)N2CCOCC2)cc1`, which z-score is on record?
**A.** 3.28 (active)

**Q.** With `Cc1ccc(C)c(C(=O)CN2C3=NCCCN3c3ccccc32)c1` as the compound, how does the z-score read?
**A.** 0.0716

**Q.** Which z-score does the source give for `CCOC(=O)C1=C(C)C(c2ccccc2)NC(=S)N1` (centres undefined) here?
**A.** 0.0117

**Q.** With `CCOC(=O)c1cc2c(nc1NC(=S)NCc1ccccc1)CCCC2` as the compound, how does the z-score read?
**A.** 2.16

**Q.** `CCN(CC)CCn1c(=S)[nH]c2cc(Cl)ccc2c1=O` was tested. Which z-score did it give?
**A.** 1.41

**Q.** For `O=C1CC(N2CCN(Cc3ccccc3)CC2)C(=O)N1c1ccc2c(c1)OCCO2` (centres undefined), which z-score is on record?
**A.** -0.057

**Q.** `Cc1csc(NC(=O)CSc2nnc(CCNC(=O)c3ccc(Cl)c(Cl)c3)n2C)n1` was tested. Which z-score did it give?
**A.** -0.837

**Q.** With `COc1cccc(C2C(C(C)=O)=C(O)C(=O)N2CCc2c[nH]c3ccccc23)c1` (centres undefined) as the compound, how does the z-score read?
**A.** -0.32

**Q.** `CCCC(=O)Nc1ccc(C(=O)N/N=C2\CC(=O)CC(C)(C)C2)cc1` was tested. Which z-score did it give?
**A.** -0.113

**Q.** `COCc1nnc(NC(=O)c2ccco2)s1` was tested. Which z-score did it give?
**A.** 0.76

**Q.** How did the z-score turn out when `C/C(N)=C(/C#N)C(=O)CSc1nnc(Nc2ccccc2C)s1` was run?
**A.** -0.126

**Q.** For `CNc1c([N+](=O)[O-])cnn1-c1ccc(Cl)cc1Cl`, which z-score is on record?
**A.** -0.197

**Q.** `CCOC(=O)C1=c2s/c(=C\c3cccnc3)c(=O)n2C(N)=C(C(=O)OC)C1c1cccnc1` (centres undefined) was tested. Which z-score did it give?
**A.** 0.984

**Q.** With `COc1cc(C2CC(=O)c3c(ccc4ccccc34)N2)ccc1O` (centres undefined) as the compound, how does the z-score read?
**A.** 0.11

**Q.** With `NC(=O)C1CCN(CC(=O)Nc2cccc(C(=O)Nc3cccc(C(F)(F)F)c3)c2)CC1` as the compound, how does the z-score read?
**A.** -0.137

**Q.** How did the z-score turn out when `C/C(=N\O)C(C)NC(=O)c1ccccc1` (centres undefined) was run?
**A.** 3.54 (active)

**Q.** With `O=C(CSc1nnc2n1CCCN2C(=S)Nc1ccc(Cl)cc1)c1ccccc1` as the compound, how does the z-score read?
**A.** -0.14

**Q.** How did the z-score turn out when `c1ccc(Oc2cccc(CN3CCCCC3)c2)cc1` was run?
**A.** -0.282

**Q.** With `COc1cc(OC)cc(C(=O)NC(=S)N2CCN(c3ccc(C(F)(F)F)cc3[N+](=O)[O-])CC2)c1` as the compound, how does the z-score read?
**A.** 4.05 (active)

**Q.** How did the z-score turn out when `Cc1ccc(C(=O)CSc2nc3ccccc3c(=O)n2-c2ccccc2)s1` was run?
**A.** 0.061

**Q.** How did the z-score turn out when `COc1ccccc1C(=O)Nc1ccc2c(c1)OCO2` was run?
**A.** 0.246

**Q.** Which z-score does the source give for `Cc1nc2cc(C(=O)OCC(=O)Nc3ccc(C#N)cc3)ccc2n1-c1ccccc1` here?
**A.** -0.0383

**Q.** How did the z-score turn out when `O=C(OCc1ccccc1)Oc1cncc(C(=O)O)c1` was run?
**A.** 2.64

**Q.** Which z-score does the source give for `CSc1nnc(-c2ccccc2Cl)o1` here?
**A.** -0.168

**Q.** For `OC(COCc1ccc2c(c1)OCO2)CN1CCN(Cc2ccccc2)CC1` (centres undefined), which z-score is on record?
**A.** -0.00855

**Q.** Which z-score does the source give for `CC(OC(=O)CCc1nc2ccccc2c(=O)[nH]1)C(=O)NC1CCCC1` (centres undefined) here?
**A.** -0.356

**Q.** For `CCN(CC)C(=O)CSc1nnc(-c2ccccc2)c(-c2ccccc2)n1`, which z-score is on record?
**A.** -0.489

**Q.** With `CN1CCN(C(=O)CN(c2cc(C(F)(F)F)ccc2Cl)S(C)(=O)=O)CC1` as the compound, how does the z-score read?
**A.** 2.63

**Q.** Which z-score does the source give for `Cc1ccc(Cl)cc1NC1=NC(=S)N(C(C)C)C12CCCCC2` here?
**A.** 0.728

**Q.** For `Cc1cccc(C)c1NC(=O)CSc1nc2ccccc2c(=O)[nH]1`, which z-score is on record?
**A.** 0.493

**Q.** For `Cc1ccc(C(=O)NCCSc2ccc(Cl)cc2)cc1S(=O)(=O)Nc1ccccc1`, which z-score is on record?
**A.** -0.43

**Q.** Which z-score does the source give for `CCOC(=O)N1CCN(C(=O)CN(c2cc(Cl)ccc2OC)S(=O)(=O)c2ccccc2)CC1` here?
**A.** -0.359

**Q.** For `CCCC(=O)NCc1ccc2c(c1)cc(C)n2C`, which z-score is on record?
**A.** -0.371

**Q.** With `COc1ccc(-c2cc(C#N)nc(N3CCNCC3)n2)cc1` as the compound, how does the z-score read?
**A.** 2.07

**Q.** Which z-score does the source give for `COc1cccc(-c2cc(C(=O)NC3CCCC3)no2)c1` here?
**A.** 5.04 (active)
